Results reported in PubChem BioAssay (EPA / NIEHS).
Calls of active or inactive are those of the source. The calls were made as follows: active = hit-call score of the fitted dose curve at least 0.9, where 1 is the maximum; inactive = score below 0.9.

Legend:
[1] = ATG_CRE_CIS: Attagene CIS-FACTORIAL HepG2 Assay for human cAMP Responsive Element (CRE) binding protein 3 (AID 2282926); settings: HepG2 CRE cis-reporter, Attagene multiplexed mRNA; actives raise or lower the signal
In short: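 HepG2 cells transiently transfected with a multiplexed reporter library (CRE-driven unit among them) were dosed for 24 h. Reporter mRNA was quantified by RT-PCR, fluorescent labelling, HpaI digestion and capillary electrophoresis, with bidirectional fitting against DMSO baseline.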

[2] = ATG_DR4_LXR_CIS: Attagene CIS-FACTORIAL HepG2 Assay for human Liver X Receptor (LXR), DR4 submotif (AID 2282929); settings: HepG2 Attagene DR4 cis-reporter, mRNA transcription; actives raise or lower the signal
In short: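 Transiently transfected HepG2 liver cells; cis-regulated reporters; 24 h dosing. RT-PCR plus CE read-out of reporter mRNA. DMSO baseline, bidirectional curve fitting.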

[3] = ATG_AP_2_CIS: Attagene CIS-FACTORIAL HepG2 Assay for human Activator Protein 2 (AP-2) (AID 2282932); settings: HepG2 AP-2 cis-reporter, Attagene transcription factor profiling; actives raise or lower the signal
In short: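 Step one: transient transfection of HepG2 with reporter transcription units. Step two: 24 h chemical exposure. Step three: RNA extraction, RT-PCR, labelled fragment analysis by capillary electrophoresis; DMSO serves as baseline.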

[4] = ATG_BRE_CIS: Attagene CIS-FACTORIAL HepG2 Assay for human Bone Morphogenetic Protein (BMP) Response Element (BRE) (AID 2282933); settings: HepG2 BMP response element reporter, Attagene transcription factor profiling; actives raise or lower the signal
In short: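 Endogenous transcription factor activity read in transiently transfected HepG2 cells after 24 h chemical exposure. Bidirectional curve fitting against DMSO; readout is reporter transcript level by RT-PCR with capillary electrophoresis of labelled products.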

[5] = target: Transcription factor E2F1 (Homo sapiens) (UniProt Q01094); assay: ATG_E2F_CIS: Attagene CIS-FACTORIAL HepG2 Assay for human E2F Transcription Factor 1 (AID 2282935); settings: HepG2 Attagene cis-reporter, E2F reporter RNA transcripts; actives raise or lower the signal
Transcription factor E2F1 (Homo sapiens), sequence (Q01094 whole entry, looked up): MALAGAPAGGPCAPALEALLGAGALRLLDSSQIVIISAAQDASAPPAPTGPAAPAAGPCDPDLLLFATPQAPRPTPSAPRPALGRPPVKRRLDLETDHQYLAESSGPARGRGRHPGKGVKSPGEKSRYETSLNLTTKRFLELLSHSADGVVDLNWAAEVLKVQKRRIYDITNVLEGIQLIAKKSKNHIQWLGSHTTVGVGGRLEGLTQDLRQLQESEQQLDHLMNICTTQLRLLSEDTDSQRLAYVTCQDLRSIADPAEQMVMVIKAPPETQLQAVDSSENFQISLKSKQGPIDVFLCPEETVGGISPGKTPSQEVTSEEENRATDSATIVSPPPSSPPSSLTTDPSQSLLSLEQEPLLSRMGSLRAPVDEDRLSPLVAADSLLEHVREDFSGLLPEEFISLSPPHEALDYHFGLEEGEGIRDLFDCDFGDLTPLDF
In short: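 Total RNA from 24 h-treated, reporter-transfected HepG2 cells undergoes DNase I treatment, oligo(dT) reverse transcription, PCR and 6-FAM primer extension before capillary electrophoresis.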

[6] = ATG_E_Box_CIS: Attagene CIS-FACTORIAL HepG2 Assay for human Enhancer Box (E-box) (AID 2282936); settings: HepG2 E-box cis-reporter transcription, actives raise or lower the signal
In short: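 DMSO served as negative control and baseline for bidirectional fitting. Human hepatoma HepG2 cells, transiently transfected with cis-reporter constructs, were dosed 24 h; reporter mRNA read by RT-PCR and capillary electrophoresis.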

[7] = ATG_M_19_CIS: Attagene CIS-FACTORIAL HepG2 Assay for M19 Transcription Factor (Internal Marker) (AID 2282939); settings: HepG2 Attagene CIS-FACTORIAL M19 internal marker reporter; actives raise or lower the signal
In short: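 Internal marker readout, fitted in both directions against DMSO, from HepG2 cells carrying transfected cis-element reporter constructs; RT-PCR and capillary electrophoresis of reporter mRNA after 24 h exposure.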

[8] = ATG_Ets_CIS: Attagene CIS-FACTORIAL HepG2 Assay for human Erythroblast Transformation Specific (ETS) (AID 2282941); settings: HepG2 ETS cis-reporter transcription, actives raise or lower the signal
In short: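 HepG2 cells transiently transfected with cis-promoter reporter transcription units were dosed for 24 h; reporter mRNA was measured by RT-PCR, 6-FAM primer extension, HpaI digestion and capillary electrophoresis, with bidirectional fitting against DMSO baseline.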

[9] = target: Hepatocyte nuclear factor 3-beta (Homo sapiens) (UniProt Q9Y261); assay: ATG_FoxA2_CIS: Attagene CIS-FACTORIAL HepG2 Assay for human Forkhead box A2 (FOXA2) (AID 2282942); settings: HepG2 cis-reporter transcription factor activity, 24 h; actives raise or lower the signal
Hepatocyte nuclear factor 3-beta (Homo sapiens), sequence (Q9Y261 whole entry, looked up): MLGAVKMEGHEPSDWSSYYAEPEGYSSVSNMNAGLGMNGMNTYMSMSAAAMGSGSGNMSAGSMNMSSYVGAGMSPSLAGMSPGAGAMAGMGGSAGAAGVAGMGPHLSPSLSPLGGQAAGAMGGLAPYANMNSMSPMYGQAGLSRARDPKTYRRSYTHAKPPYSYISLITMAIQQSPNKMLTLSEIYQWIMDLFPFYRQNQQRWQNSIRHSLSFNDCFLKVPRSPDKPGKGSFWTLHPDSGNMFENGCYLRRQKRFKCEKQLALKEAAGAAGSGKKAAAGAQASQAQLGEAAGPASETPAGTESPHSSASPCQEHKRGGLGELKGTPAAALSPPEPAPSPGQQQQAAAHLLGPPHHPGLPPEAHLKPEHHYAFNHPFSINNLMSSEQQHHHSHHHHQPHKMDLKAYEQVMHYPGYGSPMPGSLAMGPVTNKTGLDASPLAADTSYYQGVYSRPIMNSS
In short: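 Multiplexed cis-element reporter assay in transiently transfected HepG2. Twenty-four hours post-dosing, RNA was reverse-transcribed, amplified, FAM-labelled, HpaI-digested and separated by CE. Activity gain or loss relative to DMSO.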

[10] = ATG_FoxO_CIS: Attagene CIS-FACTORIAL HepG2 Assay for human Forkhead box O (FoxO) (AID 2282943); settings: HepG2 Attagene cis-reporter, FoxO element, mRNA; actives raise or lower the signal
In short: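 Human hepatoma HepG2 cells carry transiently introduced reporter transcription units controlled by cis promoter elements. Chemical treatment lasted 24 h, and mRNA signal was compared with DMSO.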

[11] = ATG_GATA_CIS: Attagene CIS-FACTORIAL HepG2 Assay for human GATA Binding Protein (AID 2282944); settings: HepG2 GATA cis-element reporter, Attagene multiplex mRNA; actives raise or lower the signal
In short: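 Reporter transcripts from a GATA cis-regulated unit, among multiplexed reporters in transfected HepG2 cells, were measured by RT-PCR with capillary electrophoresis after 24 h dosing. Induction or loss scored relative to DMSO.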

[12] = ATG_M_32_CIS: Attagene CIS-FACTORIAL HepG2 Assay for M32 Transcription Factor (Internal Marker) (AID 2282949); settings: HepG2 Attagene cis-factorial M32 reporter, mRNA; actives raise or lower the signal;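 also: background control marker of the multiplexed CIS panel rather than a real target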
In short: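 Internal background marker read-out: RT-PCR/capillary electrophoresis fluorescence of reporter transcripts from transiently transfected HepG2 cells after 24 h chemical exposure. Activity fitted bidirectionally relative to DMSO negative control.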

[13] = ATG_PXRE_CIS: Attagene CIS-FACTORIAL HepG2 Assay for human Pregnane X Receptor Element (PXRE) (AID 2282957); settings: HepG2 Attagene CIS-FACTORIAL PXRE reporter, mRNA; actives raise or lower the signal
In short: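 HepG2 cells transiently transfected with cis-regulated multiple reporter transcription units; endogenous factor activity measured as reporter mRNA 24 h after dosing. RT-PCR, fluorescent primer extension, HpaI digestion, capillary electrophoresis; bidirectional fit versus DMSO baseline.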

[14] = ATG_Sox_CIS: Attagene CIS-FACTORIAL HepG2 Assay for human SRY-box transcription factor (SOX) (AID 2282960); settings: HepG2 Attagene cis-factorial SOX reporter, mRNA; actives raise or lower the signal
In short: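 Fluorescence-labelled cDNA fragments from reporter transcripts, sized by CE, give the signal. Cells: HepG2, transiently transfected with cis-regulated reporter units. Exposure 24 h; DMSO negative control; bidirectional curve fitting.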

[15] = target: Transcription factor Sp1 (Homo sapiens) (UniProt P08047); assay: ATG_Sp1_CIS: Attagene CIS-FACTORIAL HepG2 Assay for human Specificity Protein 1 (Sp1) (AID 2282961); settings: HepG2 Sp1 cis-reporter transcription, actives raise or lower the signal
Transcription factor Sp1 (Homo sapiens), sequence (P08047 whole entry, looked up): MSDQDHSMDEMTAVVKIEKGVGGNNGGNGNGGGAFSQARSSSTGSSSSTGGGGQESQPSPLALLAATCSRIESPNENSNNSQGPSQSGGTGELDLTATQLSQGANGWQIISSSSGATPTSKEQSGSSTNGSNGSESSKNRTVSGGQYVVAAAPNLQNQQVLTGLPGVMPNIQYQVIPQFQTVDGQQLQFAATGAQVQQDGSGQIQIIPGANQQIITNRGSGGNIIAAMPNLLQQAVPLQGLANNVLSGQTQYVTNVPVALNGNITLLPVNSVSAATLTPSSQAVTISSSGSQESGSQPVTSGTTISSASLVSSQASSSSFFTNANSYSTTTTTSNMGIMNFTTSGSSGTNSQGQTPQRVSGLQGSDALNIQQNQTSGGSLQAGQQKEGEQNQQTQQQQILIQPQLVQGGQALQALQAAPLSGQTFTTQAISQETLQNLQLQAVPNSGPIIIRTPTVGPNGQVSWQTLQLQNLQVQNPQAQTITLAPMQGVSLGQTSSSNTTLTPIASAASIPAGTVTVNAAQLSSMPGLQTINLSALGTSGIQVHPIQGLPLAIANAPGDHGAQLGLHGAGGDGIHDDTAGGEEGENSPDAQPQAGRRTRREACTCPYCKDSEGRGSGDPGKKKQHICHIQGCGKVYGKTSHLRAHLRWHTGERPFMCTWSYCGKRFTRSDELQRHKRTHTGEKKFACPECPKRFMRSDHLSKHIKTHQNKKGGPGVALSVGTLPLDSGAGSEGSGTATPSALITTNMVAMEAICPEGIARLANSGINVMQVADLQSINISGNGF
In short: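 Chemicals are dosed onto HepG2 cells transfected with multiple cis-promoter reporter constructs, and after 24 h reporter RNA is reverse-transcribed, PCR-amplified and resolved by capillary electrophoresis for fluorescence quantitation; activity is scored up or down against DMSO.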

[16] = ATG_SREBP_CIS: Attagene CIS-FACTORIAL HepG2 Assay for human Sterol Regulatory Element Binding (SREBP) (AID 2282962); settings: HepG2 Attagene cis-factorial SREBP reporter, mRNA; actives raise or lower the signal
In short: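 HepG2 cells transiently transfected with multiplexed cis-element reporter units report endogenous transcription factor activity. After 24 h of chemical exposure, reporter mRNA was quantified by RT-PCR, 6-FAM labelling, HpaI digestion and capillary electrophoresis; bidirectional fits used DMSO as baseline.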

[17] = target: Signal transducer and activator of transcription 3 (Homo sapiens) (UniProt P40763); assay: ATG_STAT3_CIS: Attagene CIS-FACTORIAL HepG2 Assay for human Signal Transducer and Activator of Transcription 3 (STAT3) (AID 2282963); settings: HepG2, Attagene cis-factorial STAT3 reporter transcription; actives raise or lower the signal
Signal transducer and activator of transcription 3 (Homo sapiens), sequence (P40763 whole entry, looked up): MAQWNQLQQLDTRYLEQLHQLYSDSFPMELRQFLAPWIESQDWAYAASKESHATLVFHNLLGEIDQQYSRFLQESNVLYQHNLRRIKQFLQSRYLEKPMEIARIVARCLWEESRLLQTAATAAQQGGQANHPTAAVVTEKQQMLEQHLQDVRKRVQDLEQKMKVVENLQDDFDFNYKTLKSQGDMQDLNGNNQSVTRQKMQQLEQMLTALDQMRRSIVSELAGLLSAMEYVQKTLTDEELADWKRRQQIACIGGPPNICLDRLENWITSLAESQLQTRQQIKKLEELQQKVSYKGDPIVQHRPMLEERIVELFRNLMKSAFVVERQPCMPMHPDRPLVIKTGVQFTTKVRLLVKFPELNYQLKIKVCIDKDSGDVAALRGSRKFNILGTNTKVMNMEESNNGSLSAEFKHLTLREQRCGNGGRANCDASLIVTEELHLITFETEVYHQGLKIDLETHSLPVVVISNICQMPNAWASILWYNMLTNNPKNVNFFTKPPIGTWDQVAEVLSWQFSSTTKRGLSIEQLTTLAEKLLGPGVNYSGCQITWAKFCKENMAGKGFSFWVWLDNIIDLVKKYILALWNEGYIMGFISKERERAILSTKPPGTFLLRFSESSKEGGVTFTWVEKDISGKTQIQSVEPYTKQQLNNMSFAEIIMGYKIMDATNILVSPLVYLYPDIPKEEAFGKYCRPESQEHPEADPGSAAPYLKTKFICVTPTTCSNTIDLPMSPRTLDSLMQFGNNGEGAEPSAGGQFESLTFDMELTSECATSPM
In short: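 After a 24 h compound incubation, total RNA from MRTU-transfected HepG2 cells was converted to cDNA and reporter sequences PCR-amplified, labelled and profiled by capillary electrophoresis. Gain and loss of signal were referenced to DMSO.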

[18] = ATG_TA_CIS: Attagene CIS-FACTORIAL HepG2 Assay for human TA Basal Promoter (AID 2282964); settings: HepG2 Attagene CIS-factorial TA basal promoter reporter; actives raise or lower the signal
In short: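 Background-control readout: TA basal promoter reporter mRNA, fitted in both directions relative to DMSO. Measured by RT-PCR and capillary electrophoresis 24 hours after treating HepG2 human liver cells transiently carrying multiplexed cis-regulated reporter constructs.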

[19] = ATG_TCF_b_cat_CIS: Attagene CIS-FACTORIAL HepG2 Assay for human T-Cell-Factor with beta-catenin (TCF/b-cat) (AID 2282965); settings: HepG2 TCF/beta-catenin cis-reporter transcription, actives raise or lower the signal
In short: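 Measured: reporter mRNA in HepG2 transiently transfected with cis-promoter reporter units, 24 h after chemical addition. Fitting was bidirectional, DMSO as negative control.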

[20] = ATG_TGFb_CIS: Attagene CIS-FACTORIAL HepG2 Assay for human Transforming Growth Factor (TGF) (AID 2282967); settings: HepG2 Attagene CIS TGFb reporter, mRNA transcription; actives raise or lower the signal
In short: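 Endogenous TGFB1-linked transcription factor activity read as reporter mRNA via RT-PCR and capillary electrophoresis, 24 h after dosing transiently transfected HepG2 cells. Gain or loss of signal fitted relative to DMSO.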

Measured: AC50

C=CCc1ccc(OC(=O)Cc2ccccc2)c(OC)c1
active: [13] 8.28 µM
inactive: all other assays above

COC(=O)COc1ccc(Cl)cc1Cl
inactive: all assays above

Nc1c(Cl)c(Cl)c(Cl)c(Cl)c1Cl
active: [13] 15.4 µM
inactive: all other assays above

CCc1cccc(C)c1N(C(=O)CCl)[C@@H](C)COC
active: [13] 0.474 µM
inactive: all other assays above

CC(C)(C)C(=O)CCl
active: [2] 55.2 µM | [6] 45.2 µM
inactive: all other assays above

CC(C)(O)C#N
active: [13] 27.4 µM
inactive: all other assays above

CC[N+](=O)[O-]
inactive: all assays above
